hcDAF-12 act: H. contortus DAF-12 activation, primary screen; HEK293 hcDAF-12 lit1-tk-luc reporter, luminescence; 0% DMSO, 100% Δ7-dafachronic acid; activation, % at 6.8 µM; 370,000 compounds, 1.4% hits;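 active = activation above the mean of all tested compounds plus 3 SD, cut at about 5.5% in these data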
DAX1 inh-1: blocks DAX1 repression of SF-1 activated StAR promoter; inhibition, % at 6.8 µM; 370,000 compounds, 1.1% hits; HEK293T StAR-luciferase reporter, SF-1/DAX-1 repression relief; AID 652010;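 active = inhibition above the mean over all tested compounds plus 3 SD, cut at about 3.6% in these data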;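 also: higher inhibition means more luminescence from relief of DAX-1 repression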
ssDAF-12 act: activators of S. stercoralis DAF-12 nuclear receptor | activation, % at 6.8 µM | 370,000 compounds, 1% hits | HEK293 ssDAF-12/GRIP1 lit1-tk-luc reporter, luminescence; % of 3 µM dafachronic acid response | AID 652126;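 active = activation above the mean over all tested compounds plus 3 SD, cut at about 0.9% in these data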
SMARCA2 act: SMARCA2 function activation, primary screen | MG213 cells, MMTV-luciferase reporter, dexamethasone, overnight | activation, % at 9.1 µM | 370,000 compounds, 1% hits | AID 652017; in the data active = activation above about 7.8%
DAX1 inh-2: inhibitors of human orphan nuclear receptor DAX1 (NR0B1) | AID 504766 | inhibition, % at 6.75 µM | 340,000 compounds, 0.99% hits | HEK293 Gal4-DAX1 luciferase reporter, luminescence | P51843;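 active = inhibition above the mean over all tested compounds plus 3 SD, cut at about 4.2% in these data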;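 also: inhibition shows as a rise in luminescence from relieved DAX1 repression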
Target sequence (P51843 207-470 limits assumed): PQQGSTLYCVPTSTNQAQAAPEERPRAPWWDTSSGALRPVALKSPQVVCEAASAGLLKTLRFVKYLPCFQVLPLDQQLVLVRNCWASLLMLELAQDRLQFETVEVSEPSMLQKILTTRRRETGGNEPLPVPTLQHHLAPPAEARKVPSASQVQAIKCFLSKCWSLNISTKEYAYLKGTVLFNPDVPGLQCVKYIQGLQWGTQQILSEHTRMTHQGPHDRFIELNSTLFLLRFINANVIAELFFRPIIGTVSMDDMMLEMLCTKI
hgDAF-12 ag: activates the H. glycines DAF-12 receptor ligand-binding domain | AID 687014 | activation, % at 6.8 µM | HEK293 GAL4-hgDAF12 UAS-luciferase reporter, agonist luminescence; normalized to butyrate control | 370,000 compounds, 1.8% hits;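 active = activation above a cutoff set at the mean of all screened compounds plus 3 SD, cut at about 10% in these data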
DAX1 inh confirm: NR0B1 (human) inhibition, confirmation. shares compounds with DAX1 inh-1. HEK293T StAR-promoter luciferase reporter, SF-1/DAX-1 repression. inhibition, % at 6.8 µM. 2,400 compounds, 87% hits;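 active = inhibition above the average of every tested compound plus 3 SD, cut at about 3.8% in these data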;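 also: active compounds raise luminescence by relieving repression of the StAR reporter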
Target sequence (P51843 whole entry, looked up): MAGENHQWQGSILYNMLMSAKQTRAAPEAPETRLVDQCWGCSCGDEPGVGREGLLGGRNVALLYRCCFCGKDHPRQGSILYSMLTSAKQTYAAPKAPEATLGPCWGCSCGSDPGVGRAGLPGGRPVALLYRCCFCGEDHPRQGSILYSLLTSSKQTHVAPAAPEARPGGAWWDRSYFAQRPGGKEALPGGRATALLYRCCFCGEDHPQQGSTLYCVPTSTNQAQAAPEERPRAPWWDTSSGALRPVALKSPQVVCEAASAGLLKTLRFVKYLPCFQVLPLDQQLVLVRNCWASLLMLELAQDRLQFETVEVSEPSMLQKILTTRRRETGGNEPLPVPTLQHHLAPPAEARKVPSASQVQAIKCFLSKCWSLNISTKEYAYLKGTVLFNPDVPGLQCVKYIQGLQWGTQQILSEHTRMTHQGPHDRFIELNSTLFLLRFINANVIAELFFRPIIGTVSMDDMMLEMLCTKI
SF1 AF2mut Luc: counter-screen for DAX1 inhibitors: nonselective inhibitors with SF-1 AF2 mutant; inhibition, % at 6.8 µM; HEK293 StAR-luciferase, luminescence; 2,400 compounds, 78% hits; shares compounds with DAX1 inh-1;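 active = inhibition above the mean of all tested compounds plus 3 SD, cut at about 3% in these data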
SMARCA2 act conf: SMARCA2 activation, confirmation screen; shares compounds with SMARCA2 act; MG213 cells, MMTV-luciferase with dexamethasone, luminescence, overnight; MG213 cells expressing E1A, Rb sequestered; DMSO wells 0%, reference activator 100%; activation, % at 9.1 µM; 3,500 compounds, 30% hits; AID 652260;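 active = activation above its plate's cutoff, the mean activation of tested wells plus 3 SD, cut at about 7.9% in these data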
VP16 Luc act: activates GAL4-VP16 luciferase, flagging SMARCA2 activator hits; HEK293 GAL4-VP16 pG5luc reporter, luciferase luminescence; scaled: DMSO wells 0%, SAHA wells 100%; 3,500 compounds, 41% hits; shares compounds with SMARCA2 act; activation, % at 9.1 µM;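 active = activation above the solvent-only control well mean plus 3 SD, averaged across control plates, cut at about 5.2% in these data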
LXRb hcDAF ctr: activates human LXR-beta, counter-screen for hcDAF-12 agonists; 3,400 tested, under 10 active; shares compounds with hcDAF-12 act; activation, % at 6.8 µM; AID 743027; HEK293 Gal4-LXR tk-luc reporter, luminescence, 24 h; normalized: DMSO 0%, positive control 100%;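 active = mean percent activation of the reporter above a cutoff set as the average over tested compounds plus their standard deviation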
hcDAF12 ag: confirmation of H. contortus DAF-12 agonists; shares compounds with hcDAF-12 act; HEK293 hcDAF-12 lit1-tk-luc reporter, luminescence; % of Δ7-dafachronic acid response; activation, % at 6.8 µM; 3,400 compounds, 61% hits;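 active = mean activation across triplicate tests above the threshold derived from the earlier primary screen, cut at about 5.5% in these data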
hgDAF12 conf: confirmation of H. glycines DAF-12 agonists | 3,300 compounds, 80% hits | HEK293 GAL4-hgDAF12 luciferase reporter, agonist mode; percent of butyrate response | activation, % at 6.8 µM | shares compounds with hgDAF-12 ag;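 active = mean activation over triplicate wells above the hit cutoff derived from the earlier primary screen, cut at about 11% in these data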
LXRb DAF12 ctr: counter-screen for DAF-12 agonists: agonists of human LXR-beta; activation, % at 6.8 µM; shares compounds with hgDAF-12 ag; AID 743051; HEK293 Gal4-LXR luciferase reporter, 24 h; 3,300 tested, under 10 active;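 active = mean activation of the triplicate above a set limit carried over from the primary screen, none filed active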
Hits are given with their value; i = inactive; nt = not tested or not shown. This is a sample that favours compounds with a hit; in the whole collection about 4.8% have one here.

SMILES | hcDAF-12 act | DAX1 inh-1 | ssDAF-12 act | SMARCA2 act | DAX1 inh-2 | hgDAF-12 ag | DAX1 inh confirm | SF1 AF2mut Luc | hgDAF12 conf | LXRb DAF12 ctr | others
CC(C)Cc1ccc(-c2cc3nc(NCCCn4ccnc4)ccn3n2)cc1 | 6.1 | 5.5 | i | i | nt | 15 | 7.6 | 5.1 | 11 | i
O=C(CCS(=O)(=O)c1ccccc1)Nc1ccc(-c2nc3ccccc3s2)cc1 | 9.2 | 6.1 | 1.2 | i | i | 17.9 | 13.4 | 8.9 | 14.9 | i | LXRb hcDAF ctr=i;hcDAF12 ag=5.7
CN=c1scc(C)n1/N=C/c1ccc(O)cc1 | i | i | i | i | i | i | nt | nt | nt | nt
Cc1ccc(OCc2nc(-c3cccs3)no2)c([N+](=O)[O-])c1 | 7.1 | 12 | 1.9 | 7.9 | i | 14 | 15 | 7.1 | 19 | i | LXRb hcDAF ctr=i;hcDAF12 ag=7.6
CN(C)CCNc1ncnc2c1cnn2-c1ccc(Cl)cc1 | 7.8 | 5.5 | i | 13.5 | i | 18.9 | 10.0 | 6.6 | 13.8 | i | SMARCA2 act conf=10.6;VP16 Luc act=11.5;LXRb hcDAF ctr=i;hcDAF12 ag=i
COc1nc(-c2ccc(Cl)cc2)ccc1-c1noc(-c2ccco2)n1 | i | i | i | i | i | i | nt | nt | nt | nt
COc1ccc(/C=C(\C#N)C(=O)OCC(=O)Nc2ccc(-c3nc4ccc(C)cc4s3)cc2)cc1 | 8.4 | 8.3 | 2.7 | 7.8 | i | 20.7 | 6.7 | 3.2 | 20.7 | i | LXRb hcDAF ctr=i;hcDAF12 ag=10.2
CCCCOc1ccc(C(=O)NCCc2cccs2)cc1 | nt | nt | nt | nt | i | nt | nt | nt | nt | nt
COc1ccc(-c2cn3cccc(C)c3n2)cc1F | 7.9 | 5.0 | 1.0 | i | i | 18 | 14 | 9.0 | 16 | i | LXRb hcDAF ctr=i;hcDAF12 ag=i
O=C(Nc1nc2c(F)cccc2s1)c1ccco1 | 5.6 | 4.8 | i | i | i | 15.6 | 6.8 | 6.7 | 16.6 | i
CNC[C@H]1OCc2cnnn2CCCC(=O)N([C@@H](C)CO)C[C@@H]1C | i | i | i | i | nt | i | nt | nt | nt | nt
O=C(NCc1ccc(C(=O)N2CCCC2)cc1)c1cccc(Br)c1 | i | i | i | i | nt | i | nt | nt | nt | nt
COC(=O)c1cc2c(c3c4cc(F)ccc4n(S(=O)(=O)c4ccccc4)c13)C(=O)N(Cc1ccccc1)C2 | i | i | i | i | nt | i | nt | nt | nt | nt
Cc1ccc(-c2cc(-c3ccccc3Cl)[nH]n2)c(O)c1 | 10 | 6.0 | 1.4 | 8.6 | 6.8 | 20 | 14 | 8.0 | 21 | i | SMARCA2 act conf=i;VP16 Luc act=11;LXRb hcDAF ctr=i;hcDAF12 ag=11
Cc1ccc(OCC(=O)N2CCc3ccccc32)cc1 | 10.6 | 5.1 | 1.6 | i | i | 21.8 | 15.1 | 9.1 | 13.0 | i | LXRb hcDAF ctr=i;hcDAF12 ag=5.7
COC(=O)C[C@H]1CC[C@@H]2[C@@H](COc3ccc(NC(=O)Nc4ccccc4OC)cc3C(=O)N2C)O1 | i | i | i | i | nt | i | nt | nt | nt | nt
CCOC(=O)Cn1cc(CN2C(C(=O)OC)CN(Cc3ccc(C)cc3)CCS2(=O)=O)nn1 (configuration not stated) | i | i | i | i | nt | i | nt | nt | nt | nt
CC/C(=N\NC(=O)c1ccoc1C)c1ccc(C)o1 | 9.2 | 7.1 | 2.1 | i | i | 23 | i | i | i | i | LXRb hcDAF ctr=i;hcDAF12 ag=i
CCN=C1S/C(=C/c2cc(C)n(-c3ccc(Cl)cc3F)c2C)C(=O)N1CC | i | nt | i | nt | nt | i | nt | nt | nt | nt
O/N=C/c1ccn(-c2ccc(Br)cc2)c1 | i | 5.6 | i | i | 4.5 | 14 | 5.9 | i | i | i
CC(C)(C)c1ccc(NC(=O)Nc2ccc(OCC(=O)N3CCOCC3)cc2)cc1 | 6.4 | 5.1 | i | 8.2 | i | 15.2 | 7.8 | 4.5 | 21.9 | i | SMARCA2 act conf=i;VP16 Luc act=15.0
Cc1cc(NC(=O)/C=C\C(=O)O)c([N+](=O)[O-])cc1C | i | i | i | i | i | i | nt | nt | nt | nt
C(=C\c1ccccc1)/C=N/Nc1nc2ccccc2s1 | 16 | 5.3 | 2.2 | i | 5.7 | 19 | 14 | 11 | 20 | i | LXRb hcDAF ctr=i;hcDAF12 ag=9.6
CC(=O)Nc1c(C(=O)O)oc2ccc(Cl)cc12 | i | i | i | i | i | i | nt | nt | nt | nt
Cc1ccc(-c2c(C(=O)c3ccccc3)[nH]c(N)c2C(=O)NCCc2c[nH]c3ccccc23)cc1 | i | i | i | i | nt | i | nt | nt | nt | nt
SMILES | hcDAF-12 act | DAX1 inh-1 | ssDAF-12 act | SMARCA2 act | DAX1 inh-2 | hgDAF-12 ag | DAX1 inh confirm | SF1 AF2mut Luc | hgDAF12 conf | LXRb DAF12 ctr | others
O=C1c2ccccc2C(=O)c2c1ccc1c(=O)n(-c3ccccc3)[nH]c21 | i | i | i | i | i | i | nt | nt | nt | nt
CCn1c(SCC(=O)NN=Cc2cc(OC)ccc2OC)nnc1-c1ccc(OC)cc1 | i | i | i | i | nt | i | nt | nt | nt | nt
Clc1ccccc1N=C1NN=C(c2cccs2)CS1 | 10.2 | 7.2 | 1.3 | i | i | 17.7 | 9.5 | 5.3 | 16.3 | i | LXRb hcDAF ctr=i;hcDAF12 ag=9.3
O=C(NCCc1ccccc1)OCc1cn(-c2c(F)cccc2F)nn1 | i | i | i | i | nt | i | nt | nt | nt | nt
O=C(Nc1nsc(-c2ccccc2)n1)c1cccs1 | i | 4.5 | i | i | i | 15 | 7.9 | 4.5 | 16 | i
NC(=O)c1ccc(OCc2ccccc2)nc1 | i | 5.0 | i | i | i | 15 | 5.8 | 3.3 | 11 | i
S=C(NCC1CCCCC1)OC1CCC12CCC(c1ccccc1)CC2 (configuration not stated) | i | i | i | i | nt | i | nt | nt | nt | nt
Cc1cc(C)cc(-n2c(C)cc(/C=N/NC(=O)c3ccncc3)c2C)c1 | i | i | i | i | i | i | nt | nt | nt | nt
Cc1cc(N(C)C)ccc1N=Nc1ccc2ncccc2c1 | 13 | 5.2 | 1.7 | i | 5.5 | 15 | 18 | 7.6 | 18 | i | LXRb hcDAF ctr=i;hcDAF12 ag=13
